Screen size: about 68,000 compounds; about 2,700 (4%) showed an effect of 50% or more. The entries come from a sample that favours strong results as a whole.

The subject of this experiment is Plasmodium berghei. Nature of the experiment: Screen against P. berghei liver stage (PbLuc), transformed with Luciferase, at 2uM. Type of experiment: functional, HepG2. The following applies: tested at 2 uM.
For the molecule `CS(=O)(=O)c1ccccc1NCc1ccc(Cn2ccnc2)cc1`, the INHIBITION is listed as 6.78%.
Consider `CC(=O)c1ccc(-c2cnn(CC(=O)Nc3cc(C)nn3C)c2)nc1`, for which the INHIBITION is 36.09%.
As for `NC(=O)c1ccc(CN2CCCC(N3CCCC3)C2)cc1` (configuration not stated), the figure is 58.65%; as for `CC(O)CN1CCC(CN(C)Cc2cc(F)cc3cccnc23)CC1` (configuration not stated), -0.44%.
With `OCCNc1nc(Nc2ccccc2)c2nccnc2n1` the figure was 4.64%; with `Cc1csc(CCNC(=O)c2cc3c(nc2O)CCC(C)C3)n1` (configuration not stated), -46.57%.
In the case of `c1csc(CN2Cc3[nH]nc(COCC4CC4)c3C2)c1`, the INHIBITION is 58.98%.
Take `CCOc1c(Br)cc(C2c3c(n[nH]c3C)N=C3COC(=O)C32)cc1OC` (configuration not stated): the INHIBITION stood at -54.78%.
On to `CCNc1ncc(C(=O)NCc2ccc3nsnc3c2)cn1`, for which the INHIBITION is reported as 86.69%.
Regarding `Cc1cccc(-c2noc(CNC(C)Cn3cc(C)cn3)n2)c1` (configuration not stated), the INHIBITION came out at -26.75%.
With `CS(=O)(=O)c1nccn1Cc1ccc(OC(F)F)cc1` the figure was -35.45%; with `Cc1cc(C2CCCN2Cc2cccc(C(=O)Nc3nccs3)c2)no1` (configuration not stated), 2.7%; with `COCCN1CCCC2(CCN(c3ncnc(C)c3C)C2)C1=O` (configuration not stated), 24.05%.
With `O=C1CC(NCc2ccncc2)CN1Cc1cccc(F)c1` (configuration not stated) the figure was -12.82%.
As for `COc1ccccc1[C@@H]1CN(C(=O)c2csc(C)n2)C[C@H]1C(=O)O`, the INHIBITION is 10.69%.
For `COc1cc(C(=O)NC2COc3ccccc3C2)ccc1OCC(N)=O` (configuration not stated), the INHIBITION is listed as -3.62%.
Take `O=C(c1ccc(F)cc1)N1CCC2(CCCN2CC2CC2)CC1`: the INHIBITION stood at -38.96%.
With `c1cc(CN2CCCN(c3ccc4cc[nH]c4n3)CC2)ccn1` the figure was 45.82%.
As for `CN(C)Cc1cnc2n1CCN(C(=O)Cc1ccc(F)cc1)CC2`, the figure is 8.41%; as for `Cc1cccc(C(=O)NC2CCN(c3cnn(C)c3)C2=O)c1C` (configuration not stated), 13.53%.
As for `Cc1nnc(NC(=O)CN2CCc3c(nc(C4CC4)n3C)C2)s1`, the figure is 51.94%; as for `COC(=O)CC(c1ccc(OC)c(OC)c1OC)c1c(O)n[nH]c1C` (configuration not stated), -8.07%.
Turning to `COC(=O)CC1CCCCN1CC(=O)Nc1cc(F)ccc1F` (configuration not stated), the INHIBITION was 30.82%.
Consider `O=C(CN1CCc2cncnc2C1)NCCOc1cccc(Cl)c1`, for which the INHIBITION is listed as 29.54%.
Turning to `c1cnc(-c2nn3c(CN4CCCCC4)nnc3s2)cn1`, the INHIBITION is on record as 7.91%.
Turning to `CN(C)CC(=O)N1CCOC2(CCCN(c3ncccc3F)C2)C1` (configuration not stated), the INHIBITION was found to be -15.88%.
With `Cn1cc(CN2CC[C@@H]3[C@@H](CCC(=O)N3CCc3c[nH]cn3)C2)cn1` the figure was -21.16%; with `c1ccc2c(c1)nc1n2[C@@H](CNCc2nccs2)COC1`, 24.64%.
On to `CCO[C@H]1CO[C@@]2(CCCN(C(=O)c3ccc(OC)c(F)c3)C2)C1`, for which the INHIBITION was 52.36%.
On to `O=C(NCC1CCN(CCc2ccccc2)C1)NCC1(O)CCC1` (configuration not stated), for which the INHIBITION was found to be -69.19%.
With `CC(=O)N1CC(Cc2nccc3ccn(C)c23)C1` the figure was 20.08%; with `CNc1cccc(C2CCCN(C(=O)c3cncs3)C2)n1` (configuration not stated), -33.77%; with `O=C(c1cccnc1O)N(Cc1ccsc1)CC1CCCO1` (configuration not stated), -85.83%.
With `N#Cc1ccc(SCCOCCO)c(Cl)c1` the figure was 53.63%; with `Nc1ncccc1C(=O)NCc1cccc(Br)c1`, -3.16%; with `COc1cccc(S(=O)(=O)N2CCCc3c(OC)nn(C)c3C2)c1`, 39.57%.
With `O=C(Cc1ccccn1)N1CCc2ncnc(N3CCCC3)c2CC1`, the INHIBITION amounted to -3.19%.
As for `Cn1cccc1C(=O)NC[C@H]1C[C@@H]2CN(C(=O)c3ccno3)C[C@H]2O1`, the figure is 50.32%; as for `CC(C)n1cnc2c1C(C(=O)N1CCCC1)N(S(C)(=O)=O)CC2` (configuration not stated), 29.19%; as for `COCCN1CCC(CNC(=O)C2(c3ccc(F)cc3)CCC2)CC1`, 66.2%.
In the case of `Cc1nc(NC(=O)N2CCCC(N(C)C)C2)nn1C` (configuration not stated), the INHIBITION is 15.68%.
For the molecule `NC(=O)c1ccc2c(c1)nc1n2CCN(Cc2cccnc2)C1`, the INHIBITION amounted to 8.41%.
For `c1ccc(CCCN2CCN(CCn3cncn3)CC2)cc1`, the INHIBITION is reported as 76.6%.
For `OC1(CNc2ccccc2)CCNCC1`, the INHIBITION is recorded as 51.61%.
As for `CN1CC2(CCN(CC3CC3)CC2)COc2ccccc2S1(=O)=O`, the figure is -22.64%; as for `CCS(=O)(=O)N1CCc2c(cccc2NCc2nc(C)c(C)o2)C1`, -23.97%.
With `Cc1noc(-c2ccc(N3CCCC(C(=O)c4nccn4C)C3)nc2)n1` (configuration not stated) the figure was 58.53%; with `Cc1ncsc1CCN(C)Cc1ccc(Br)o1`, 34.18%; with `O=C(Nc1cccc(CNCc2cccs2)c1)C1CCCC1`, -5.15%.
With `Cc1cccc2nc(CN3CCCC3Cn3cccn3)cn12` (configuration not stated) the figure was 19.71%; with `CCCC12CN3CC(C)(CN(C1)C3c1[nH]c(=O)[nH]c(=O)c1C)C2=O` (configuration not stated), 16.49%; with `CN(C)C(=O)CCC[S+]([O-])Cc1ccc(Cl)c(Cl)c1` (configuration not stated), -32.8%.
Turning to `Cc1[nH]c2c(C)ccc(C)c2c1CC(=O)NCC(O)c1cccnc1` (configuration not stated), the INHIBITION worked out at 31.65%.
With `CC(C)CCN1CCCC12Cc1ccccc1CNC2=O` (configuration not stated), the INHIBITION was -6.64%.
With `COCCN1CCC(CNC(=O)C2(c3ccccc3)CCC2)C1` (configuration not stated) the figure was -1.02%; with `CC1=Nc2c(c(=O)[nH]n2C(C)C)C(c2ccc3c(c2)n(C)c(=O)n3C)S1` (configuration not stated), 53.71%; with `O=C(NCc1cccnc1)[C@H]1C[C@@H]2CCN(c3ccncn3)C[C@H]2O1`, 23.53%.
As for `COc1ccc2c(c1)C1(CCN(Cc3ccoc3)CC1)N(C)CC2`, the figure is -11.19%.
Take `COCc1ccccc1NC(=O)[C@@H]1CCCN1C(=O)c1ccco1`: the INHIBITION was found to be 1.86%.
In the case of `CC(=O)N1CCCC(c2cnc(-c3c(C)nn(C)c3C)cn2)C1` (configuration not stated), the INHIBITION stood at 20.08%.
Consider `CC(C)CN1CCC2(COCc3cnc(-c4ccccc4)nc32)C1` (configuration not stated), for which the INHIBITION was 5.22%.
As to `Cc1ccc2c(C)c(C(=O)NCc3csc(N)n3)oc2c1`, the INHIBITION is given as -27.36%.
Regarding `CS(=O)(=O)N1CC2(CCN(C(=O)c3ccncc3)CC2)c2ccccc21`, the INHIBITION is recorded as 9.53%.
For the molecule `O=c1[nH]c2cn(-c3cccc(F)c3)c(=O)n2n1Cc1ccc(Cl)cc1`, the INHIBITION was 5.87%.
In the case of `NC(=O)c1cc2c(nc1N)CCN(C(=O)C1CCCCC1)C2`, the INHIBITION is on record as 6.97%.
For `O=C(CC1CC1)N[C@@H]1CN(Cc2ccncc2)C[C@@H]2CCCO[C@@H]21`, the INHIBITION was 29.01%.
With `CC(C)c1cc2c(s1)NC(c1ccccc1)NC2=O` (configuration not stated) the figure was 51.76%.

The record behind these values is ChEMBL document CHEMBL4513216, “Probing the Open Global Health Chemical Diversity Library for Multistage-Active Starting Points for Next-Generation Antimalarials” (ACS Infect Dis, 2020).
